# Sampled rows, rich in hits. Any-hit rate of the full collection: about 4.8%.
# S2 tox – reduces viability in counter-screen for ATXN expression inhibitors; S2 cells (HEK-293 line with an ATXN2-luciferase reporter) viability, CellTiter-Fluor protease fluorescence, 24 h; Potency, µM (titrated, usually from 56.7 µM), actives largely listed as cytotoxic; hit rate 0.49% among 400,000; also: potency is read from the fitted curve at half-maximal effect; nearly all actives have a fitted effect of over 40% in size
# USP1-UAF1 inh – inhibitors of human USP1/UAF1 deubiquitinase | recombinant USP1/UAF1, Ub-Rhodamine cleavage fluorescence | Potency, µM (highest dose often 57.1 µM), for the others: at the top dose activity change, negative = inhibition, most hits filed as inhibitors | hit rate 0.23% among 390,000 | AID 743255; also: potency is read from the fitted curve at half-maximal effect; % is scaled to controls: 0 for no effect and ±100 for the full control effect; nearly all actives have a fitted effect of over 60% in size
# Target sequence (O94782 whole entry, looked up): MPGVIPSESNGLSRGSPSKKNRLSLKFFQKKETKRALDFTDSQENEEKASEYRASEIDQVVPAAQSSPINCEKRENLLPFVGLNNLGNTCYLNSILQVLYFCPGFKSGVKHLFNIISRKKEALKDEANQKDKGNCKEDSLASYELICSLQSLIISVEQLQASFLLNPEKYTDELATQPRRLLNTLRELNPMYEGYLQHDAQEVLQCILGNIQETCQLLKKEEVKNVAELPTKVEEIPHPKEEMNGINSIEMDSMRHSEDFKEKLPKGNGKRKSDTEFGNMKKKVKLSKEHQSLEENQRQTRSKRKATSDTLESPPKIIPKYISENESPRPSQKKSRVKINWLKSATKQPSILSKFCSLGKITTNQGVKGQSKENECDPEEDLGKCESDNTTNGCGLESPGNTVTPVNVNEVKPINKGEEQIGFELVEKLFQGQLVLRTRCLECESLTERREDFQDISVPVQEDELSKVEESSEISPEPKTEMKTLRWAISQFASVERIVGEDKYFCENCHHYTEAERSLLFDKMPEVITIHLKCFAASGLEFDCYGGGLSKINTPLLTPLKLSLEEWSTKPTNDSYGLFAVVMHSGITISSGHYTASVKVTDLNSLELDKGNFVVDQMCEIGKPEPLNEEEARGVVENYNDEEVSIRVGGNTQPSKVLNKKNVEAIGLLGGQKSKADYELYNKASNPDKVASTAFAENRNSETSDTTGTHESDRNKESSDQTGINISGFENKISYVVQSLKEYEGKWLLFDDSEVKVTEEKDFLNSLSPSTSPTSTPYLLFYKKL
#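 USP1/UAF1 complex (1 nM) preincubated 15 min at room temperature with compound, then Ub-Rho substrate (150 nM final) added. Kinetic fluorescence at 480/540 nm over 6 reads at 60 s intervals; 50 mM HEPES pH 7.8, 0.5 mM EDTA, 0.1 mg/ml BSA, 1 mM TCEP, 0.01% Tween-20.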
# ATXN2 expr inh – reduces ATXN2 reporter expression in HEK-293 cells | HEK-293 ATXN2-luciferase reporter, luminescence, 24 h | Potency, µM (series often up to 57 µM), without a hit: top-dose activity change, negative = inhibition, usual class: inhibitors | hit rate 0.72% among 360,000 | AID 1745845; also: potency is read from the fitted curve at half-maximal effect; % is scaled to controls: 0 for no effect and ±100 for the full control effect; nearly all actives have a fitted effect of over 55% in size
#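 qHTS (up to 57 uM final) was run with 24 h compound exposure of reporter cells at 37 °C. Each well was multiplexed: SteadyGlo luminescence measured ATXN2-luciferase expression after a fluorogenic Gly-Phe-AFC viability readout (25 uM final).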
# IL1B secr inh – inhibitors of inflammasome signaling (IL-1 beta secretion) | THP-1 LPS/ATP IL-1B secretion, AlphaLISA, 16 h; active compounds read low | activity change, % at 57.5 µM | hit rate 4.7% among 360,000; in the data active = activity change below about -50%; inconclusive = mostly about -30% to -49%; also: % is scaled to controls: 0 for no effect and ±100 for the full control effect
#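 Secreted IL-1B measured by AlphaLISA bead assay after 16 h compound exposure of THP-1 cells; compounds (final up to 57.5 uM) added 1 h before LPS (250 ng/mL) and ATP (1.25 mM) stimulation; lower signal means less secretion.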
# USP2a block – USP2a (human) protease inhibition | O75604 | USP2 core, Ub-CHOP2 coupled fluorogenic reporter, 485/531 | Potency, µM (doses to about 38.3 µM), without a hit: at the highest dose activity change, negative = inhibition, usual class: inhibitors | hit rate 0.01% among 330,000 | AID 463254;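 also: potency is read from the fitted curve at half-maximal effect; plate controls were DMSO wells for no effect and full inhibition by NEM control for full effect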
#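 Cell-free coupled assay: 10nM USP2 core preincubated 30min RT with compound in Tris-HCl pH 8.0/CaCl2/CHAPS buffer, then 25nM Ub-CHOP2 and 25nM reporter substrate; fluorescence (Ex 485/Em 531) read after 60min RT, normalized to NEM inhibition, concentration-response curves fitted.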
# Numbers without * were called inactive; i = inactive; ? = inconclusive; . = not tested or not shown; ! = not active in a repeat; [ ] = dose if it differs, or a comment. Unless noted, calls follow the shape of the dose curve; as a rule, active = well fitted curve in the direction sought with a large enough effect; inconclusive = small, poorly fitted or top-dose-only effect, or another doubt; inactive = no such curve, though single readings can be large; an effect the other way counts as inactive or inconclusive.
SMILES,S2 tox,USP1-UAF1 inh,ATXN2 expr inh,IL1B secr inh,USP2a block
O=C(c1ccccn1)N(Cc1ccco1)C1(C(=O)Nc2ccc(Br)cc2)CCCCC1,i,.,-5.9%,-2.5,.
Cc1ccnc(NC(=O)/C=C/c2ccccc2[N+](=O)[O-])c1,.,.,.,.,0.4%
Cc1cc(NC(=O)CS(=O)(=O)c2cn(Cc3cccc(Br)c3)c3ccccc23)no1,?,.,?,-54.3*,.
CCCCCCCCN1C(=O)[C@H](CC(=O)NCCCCc2ccccc2)C[C@@]2(C(=O)OCC)CCCC=C12,?,.,?,-24.7,.
Fc1ccccc1CNC(=S)Nc1cccc(C(F)(F)F)c1,i,-0.4%,-20.6%,-98.1*,-3.7%
CCOC(=O)c1ccc(NC(=O)c2nc[nH]c2C(=O)N[C@@H](Cc2ccccc2)C(=O)OC(C)(C)C)cc1,?,-27.3%,?,-73.1*,0.9%
CCCC(=O)OCOC(=O)C1=C(C)NC(C)=C(C(=O)OC)C1c1cccc(Cl)c1Cl (stereo not given),i,.,6.1%,.,.
CC(=O)c1cccc(NC(=O)Cn2c(=O)c(CNc3ccc(C)cc3)cc3cc4c(cc32)OCCO4)c1,i,?,8.6%,.,.
Cc1ccc(Cc2c(-c3ccc(Cl)cc3)nc3c(Cl)cc(C(F)(F)F)cn23)cc1,i,.,5.3%,3.5,.
O=C1C=CCC(/C=C/c2ccccc2)O1 (stereo not given),?,-35.6%,5.01µM*,-102.7*,0.6%
O=S(=O)(Nc1cccc(-c2cn3cccnc3n2)c1)c1ccc(Cl)cc1,i,-0.5%,2.6%,-70.2*,2.8%
CN(C)c1ccc(/C=C/C(=O)c2cccnc2)cc1,i,28.2µM*,2.8%,?,15.2%
O=C(c1ccccc1-c1ccccc1)N1CCN(c2ccccn2)CC1,i,-1.1%,-13.3%,0.0,-0.6%
OCCN1CCN(c2nc(NCc3ccco3)c3ccccc3n2)CC1,i,0.2%,-16.2%,-15.6,2.7%
Cc1nc(NC(=O)C(C)(C)C)sc1-c1nc(N)sc1-n1cc(-c2ccccc2)nn1,i,.,4.8%,15.5,.
CCN(CC)CCCN(C(=O)c1cccc(C)c1)c1nc(-c2ccc(OC)cc2)cs1,?,5.2%,.,-50.4*,0.7%
O=C(/C=C/c1cccs1)NC(=S)Nc1ccccc1,i,-5.7%,41.7%,-62.1*,-4.4%
Cc1c2oc3c(C)ccc(C(=O)NC4C(=O)NC(C(C)C)C(=O)N5CCCC5C(=O)N(C)CC(=O)N(C)C(C(C)C)C(=O)OC4C)c3nc-2c(C(=O)NC2C(=O)NC(C(C)C)C(=O)N3CCCC3C(=O)N(C)CC(=O)N(C)C(C(C)C)C(=O)OC2C)c(N)c1=O (stereo not given),.,.,0.0004µM*,.,.
CC(C)CN1C(=O)CSCC1(C)C(=O)NC(C)C (stereo not given),.,.,.,-67.9*,.
C[C@H](CO)N1C[C@H](C)[C@@H](CN(C)Cc2ccc(Cl)c(Cl)c2)Oc2c(NS(=O)(=O)c3cccs3)cccc2C1=O,?,?,-24.1%,?,0.4%
Nc1ncc(S(=O)(=O)NCc2ccc(Cl)cc2)cn1,.,-13.3%,.,.,.
COc1cccc(/C=C2\SC(=S)N(CC3CCCO3)C2=O)c1 (stereo not given),i,-4.7%,30.1%,-70.7*,2.6%
COc1ccc(/C=C2\SC(=S)N(CCC(=O)Nc3ccc(O)cc3)C2=O)cc1,i,-12.7%,5.5%,16.2,-0.2%
Cc1ccnc(NC(=O)c2ccc(S(=O)(=O)N3CCC(C)CC3)cc2)c1,i,-11.0%,-19.9%,?,-0.6%
CC1OC(Nc2cccc3ccccc23)C(O)C(O)C1O (stereo not given),i,22.4µM*,3.0%,37.1,2.9%
SMILES,S2 tox,USP1-UAF1 inh,ATXN2 expr inh,IL1B secr inh,USP2a block
O=C(Nc1ccc(Cl)cc1Cl)c1cc(S(=O)(=O)N2CCC3(CC2)OCCO3)ccc1F,.,-2.2%,.,.,.
Cc1cc2c3c(c1C)C1(C(=O)N3C(C)(C)CC2C)C(C#N)=C(N)Oc2cc(O)ccc21 (stereo not given),22.4µM*,-16.1%,?,-61.9*,5.3%
COc1ccc(C2CC(=O)N3CN(c4ccccc4F)CSC3=C2C#N)cc1OC (stereo not given),i,-11.2%,-11.9%,1.5,4.47µM*
O=C(NC(=S)NN1CCCCC1c1cccnc1)c1ccc(Br)cc1 (stereo not given),i,-12.8%,1.8%,-54.5*,3.9%
CCCCCCC[C@@H](C/C=C/CCC(=O)O)OC,?,-29.6%,-10.4%,45.3,2.0%
COc1ccc(Cl)cc1C(=O)Nc1ccc(NC(C)=O)cc1,i,-13.4%,-2.8%,-14.2,2.5%
COc1ccc(N(CC(=O)Nc2ccc(F)cc2)S(=O)(=O)c2ccccc2[N+](=O)[O-])c(OC)c1,i,-25.9%,0.5%,-59.6*,-0.8%
COc1cccc(NC(=S)N2CCCN(Cc3ccc(F)cc3)C2)c1,i,-4.8%,?,-13.2,1.1%
COc1ccccc1NS(=O)(=O)c1cc(NC(=O)c2ccc(Cl)nc2)ccc1Cl,?,-27.0%,20µM*,-63.2*,-8.2%
CCn1c([N+](=O)[O-])nc2c1c(=O)[nH]c(=O)n2C,.,-18.4%,.,-98.7*,-0.6%
Cc1ccc(NC(=S)N(CCN2CCCCC2)Cc2ccco2)cc1Cl,i,-4.7%,-12.2%,-97.9*,1.3%
O=C(c1ccncc1)N1CCC2(CCC(CNC(=O)C3(N4CCOCC4)CCCCC3)O2)CC1 (stereo not given),i,.,.,.,.
CCNC(=S)N(CCc1c(C)[nH]c2ccc(Cl)cc12)Cc1ccco1,i,-1.7%,0.5%[11.3 µM],-59.0*,4.6%
Cc1ccc(OCC(O)CN2CCN(Cc3ccc4c(c3)OCO4)CC2)c(C)c1 (stereo not given),i,-8.4%,-22.2%,-60.0*!,3.6%
Cc1ccc(S(=O)(=O)NC(CC(C)C)C(=O)NCCCn2nc(C)cc2C)cc1 (stereo not given),i,-5.6%,2.8%,-13.9,0.1%
O=C(C(=O)N(C1CCCCC1)C1CCCCC1)c1ccccc1,.,.,.,7.9,.
CC(=O)C1=CCC(c2ccccc2)N(Cc2ccccc2)C1 (stereo not given),.,.,.,-111.7*,.

# Screening results deposited in PubChem by National Center for Advancing Translational Sciences (NCATS).
